Data on 60 compounds can be found in PubChem BioAssay AID1903 (Southern Research Specialized Biocontainment Screening …, 2009).

Several values for one entry are separate records, joined by “and”; a condition that tells them apart may be missing. Equal values may be shown once. Screen size: about 310,000 compounds; about 1,200 (0.39%) were called active. How the calls were made is not given here. A selection follows. Results with a measured potency or affinity are listed apart.

The target of this test is Large T antigen (Simian virus 40) (UniProt P03070). The test can be described thus: SV40 large T antigen inhibitors, biochemical (AID 1903). The settings on record: SV40 large T antigen ATPase/helicase inhibition assay; at 20 µM; hits give high values.
Chain of Large T antigen (Simian virus 40) (P03070 whole entry, looked up): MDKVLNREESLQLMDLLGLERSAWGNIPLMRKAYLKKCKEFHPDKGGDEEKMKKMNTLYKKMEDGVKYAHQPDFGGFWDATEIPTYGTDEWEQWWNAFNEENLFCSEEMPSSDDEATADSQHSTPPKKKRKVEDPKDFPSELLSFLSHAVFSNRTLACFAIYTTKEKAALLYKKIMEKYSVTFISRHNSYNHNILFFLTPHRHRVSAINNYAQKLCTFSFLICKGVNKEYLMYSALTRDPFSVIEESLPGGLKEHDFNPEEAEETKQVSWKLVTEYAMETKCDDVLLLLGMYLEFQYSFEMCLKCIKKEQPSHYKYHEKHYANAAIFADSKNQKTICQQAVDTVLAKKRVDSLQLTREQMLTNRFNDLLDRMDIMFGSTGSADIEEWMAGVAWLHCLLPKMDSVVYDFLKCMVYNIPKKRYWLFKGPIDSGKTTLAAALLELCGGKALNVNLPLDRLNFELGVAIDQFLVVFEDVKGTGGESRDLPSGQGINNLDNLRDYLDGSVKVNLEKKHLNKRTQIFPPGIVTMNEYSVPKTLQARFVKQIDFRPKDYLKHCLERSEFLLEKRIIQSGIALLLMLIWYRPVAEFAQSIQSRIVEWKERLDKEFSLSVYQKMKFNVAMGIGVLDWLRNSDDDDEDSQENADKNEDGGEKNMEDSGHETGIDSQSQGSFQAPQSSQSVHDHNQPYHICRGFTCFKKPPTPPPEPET
`Nc1ccc(C(=O)O)cc1`: the inhibition – broadly, the change of the read-out against control, counted positive when it falls – is 4.17% (inactive) and 15.4% (inactive) and 26% (inactive).

On to `O=C(O)c1ccc(C(=O)C(=O)c2ccccc2)cc1`, for which the inhibition was 13.3% (inactive). Next, `Cc1cc(NC(=O)CCC(=O)N(Cc2ccccc2)C(C(=O)NC2CCCC2)c2ccco2)no1` (stereo not given): 10.2% (inactive).

Turning to `O=C(CS(=O)CC(=O)Nc1ccccc1-c1ccccc1)Nc1ccc(F)cc1` (stereo not given), the inhibition is 6.05% (inactive). For `Cc1ccc(Cn2c(=O)c3ccccc3n3c(CCC(=O)NCCN4CCOCC4)nnc23)cc1` the value was 3.95% (inactive). Next, `COc1cc(/C=C(\C#N)c2ccccn2)ccc1OCc1ccccc1`: 4.85% (inactive); `COc1cc(/C=C(\C#N)c2ccccn2)ccc1OCc1ccc(Cl)cc1`: 12.1% (inactive). Turning to `Cn1c(/C(C#N)=C/c2cccc(O)c2)nc2ccccc21`, the inhibition was 12.6% (inactive). In the case of `Cn1c(/C(C#N)=C/c2ccc(O)cc2)nc2ccccc21`, the inhibition was 9.77% (inactive). As to `O=C(C1CCN(S(=O)(=O)c2cccnc2)CC1)N1CCN(c2cccc(Cl)c2)CC1`, the inhibition was 3.44% (inactive).

Turning to `Cc1ccc2c(NC(=O)C3CC3)c(C)ccc2n1`, the inhibition was 13.3% (inactive).

With `O=C(CCNC(=O)N1CC(=O)Nc2ccccc21)NCc1cccc(Cl)c1`, the inhibition was 8.76% (inactive). With `CCC(Sc1ccccc1C(=O)O)C(=O)O` (stereo not given), the inhibition was 1.42% (inactive). With `O=C(O)c1ccccc1SSc1ccccc1C(=O)O`, the inhibition was 1.77% (inactive). Take `CCOC(=O)C1CCN(C(=O)COc2cccc(C)c2)CC1`: the inhibition is 4.64% (inactive). For `CCCCn1c(N)c(N(CC(C)C)C(=O)CSc2n[nH]c(-c3ccc(C)cc3)n2)c(=O)[nH]c1=O`, the inhibition is 13% (inactive). Consider `CCOC(=O)c1sc(NC(=O)c2cc3ccccc3o2)nc1C`, for which the inhibition was -6.17% (inactive). As to `Cc1ccccc1C(=O)Nc1ccccc1N1CCCCC1`, the inhibition was -0.09% (inactive). Turning to `CCC(=O)Nc1ccc(N2CCCCC2)c(C(=O)Nc2ccccc2C)c1`, the inhibition is 0.82% (inactive). On to `CCCCOC(=O)Nc1ccc(C(=O)OC)cc1`, for which the inhibition is 6.13% (inactive). Next, `CCOC(=O)c1c(C)c(C(=O)Nc2ccccc2)c(C)n1CC`: 10.4% (inactive); `CCCCOC(=O)Nc1ccc(C(N)=O)cc1`: 12.3% (inactive); `Cc1ccc(NC(=S)c2ccc(N(C)C)cc2)cc1`: -10.2% (inactive).

On to `Cc1ccc(NC(N)=S)cc1`, for which the inhibition is 8.99% (inactive). For the compound `CCOC(=O)c1c(C)c(C(=O)Nc2ccc3c(c2)OCCO3)c(C)n1CC`, the inhibition is 0.47% (inactive). For `COC(=O)C1=CN(Cc2ccccc2)C=C(C(=O)OC)C1c1ccc(OC)c(OC)c1` the value was 7.64% (inactive). Take `Cc1ccc(N(C(=O)CNC(=O)c2ccco2)C(C(=O)NC2CCCCC2)c2ccncc2)c(C)c1` (stereo not given): the inhibition was 23.9% (inactive). `COC(=O)c1c(-c2ccc(F)cc2)csc1NC(=O)C1CCCO1` (stereo not given): the inhibition is 12% (inactive). For the compound `COc1ccc(-c2cc(=O)oc3cc(O)ccc23)cc1`, the inhibition is 7.73% (inactive). As to `COc1ccc(-c2cc(=O)oc3c(C)c(O)ccc23)cc1`, the inhibition is 6.62% (inactive). Regarding `O=C(Nc1cccc2cccnc12)c1ccccc1Cl`, the inhibition was 1.03% (inactive). In the case of `COc1ccc(OC)c(C2CC(=O)N3CN(c4cccc(Cl)c4C)CSC3=C2C#N)c1` (stereo not given), the inhibition is 45.4% (inactive).

For `COc1ccc(C2CC(=O)N3CN(c4ccc(C)c(Cl)c4)CSC3=C2C#N)cc1OC` (stereo not given), the inhibition is 36.9% (inactive) and 28.8% (inactive).

`COc1ccc(N2CSC3=C(C#N)C(c4cc(OC)ccc4OC)CC(=O)N3C2)c(OC)c1` (stereo not given): the inhibition is 34.1% (inactive). Regarding `COc1ccc(N2CSC3=C(C#N)C(c4cc(OC)c(OC)cc4OC)CC(=O)N3C2)c(OC)c1` (stereo not given), the inhibition was 61.9% (inactive).

Consider `COc1cc(C2CC(=O)N3CN(c4ccccc4C)CSC3=C2C#N)cc(OC)c1OC` (stereo not given), for which the inhibition was -11.8% (inactive).

For the compound `CCc1ccccc1N1CSC2=C(C#N)C(c3cc(OC)c(OC)cc3OC)CC(=O)N2C1` (stereo not given), the inhibition was 16.6% (inactive). In the case of `CC(C)C[C@H](NC(=O)c1nc[nH]c1C(=O)NCc1ccc(CNC(=O)OC(C)(C)C)cc1)C(=O)OC(C)(C)C`, the inhibition was 1.84% (inactive). Consider `CCOc1cc2[nH]c(=O)n(Cc3ccccc3)c(=O)c2cc1OCC`, for which the inhibition was 3.82% (inactive). With `Cc1cc(C)c(C#N)c(N)n1`, the inhibition was 20.5% (inactive). For `COc1ccc(S(=O)(=O)N(CCc2ccccc2)CC(=O)NCCCO)cc1` the value was 6.27% (inactive); for `CN(C)S(=O)(=O)c1ccc(C(=O)Nc2ccn(C)n2)cc1`, 4.29% (inactive); for `CS(=O)(=O)N(CC(=O)N1CCC(C(N)=O)CC1)Cc1ccc(Cl)c(Cl)c1`, 6.63% (inactive). As for `COc1ccccc1Nc1nc(N)nc(CN2CCN(Cc3ccc4c(c3)OCO4)CC2)n1`, the inhibition was 11.3% (inactive). As for `CC(SCC(=O)NC12CC3CC(CC(C3)C1)C2)C(=O)O` (stereo not given), the inhibition is 9.37% (inactive).

Turning to `Cc1ccc(-c2cc(C(F)(F)F)n3ncc(C(=O)N4CCN(C)CC4)c3n2)cc1`, the inhibition was -2.21% (inactive). `CC(/C=C1\SC(=S)N(C(C(=O)O)C(C)C)C1=O)=C\c1ccccc1` (stereo not given): the inhibition is 15.2% (inactive). Take `O=C(O)C(Cc1ccccc1)N1C(=O)/C(=C/c2ccccc2)SC1=S` (stereo not given): the inhibition was 16% (inactive). Regarding `CC(=C\c1ccccc1)/C=C1/SC(=S)N(C(C(=O)O)C(C)C)C1=O` (stereo not given), the inhibition is 18.4% (inactive).

With `O=C(O)CC(C(=O)O)N1C(=O)/C(=C/C=C/c2ccco2)SC1=S` (stereo not given), the inhibition is 53.1% (inactive). On to `CCc1ccc2c(CN3CCOCC3)cc(=O)oc2c1`, for which the inhibition was 3.81% (inactive).

For the compound `COc1ccc(NC(=O)c2cc(-c3ccccc3)on2)cc1OC`, the inhibition was 6.07% (inactive).

Take `Cn1c(Oc2ccc(Cl)c3cccnc23)nc2c1c(=O)n(Cc1ccccc1Cl)c(=O)n2C`: the inhibition was 5.38% (inactive). As to `CCCC(C(=O)NC1CCCC1)N(CCN(CC)CC)C(=O)c1snc(C(N)=O)c1N` (stereo not given), the inhibition is 7.08% (inactive).

With `CC1CCCN(S(=O)(=O)c2ccc(NC(=O)CNC3CCCC3)cc2)C1` (stereo not given), the inhibition is 4.39% (inactive). Consider `CCC1CCCCN1S(=O)(=O)c1ccc(NC(=O)c2ccncc2)cc1` (stereo not given), for which the inhibition is -1.25% (inactive). For the compound `CCc1noc(C)c1C(=O)Nc1ccc(S(=O)(=O)N2CCCC(C)C2)cc1` (stereo not given), the inhibition was 10% (inactive).

Take `CCS(=O)(=O)c1ncc(Cl)c(C(=O)Nc2ccc(C)cc2)n1`: the inhibition was 7.02% (inactive). Next, `CCC1CCCCN1S(=O)(=O)c1ccc(NC(=O)c2cccnc2)cc1` (stereo not given): 16.2% (inactive). With `CC1CCN(S(=O)(=O)c2ccc(NC(=O)c3ccncc3)cc2)CC1`, the inhibition was 7.49% (inactive).
